The full ranking holds about 39,000 sequences; the median of “fluorescence intensity (a.u.)” is about 4,300, and the highest 2% start at about 39,000. The list comes from a sample in which the highest values are over-represented; it also holds similar and randomly drawn sequences.
Each sequence was assayed against T1, OsSMF1 (Oryza sativa, UniProt Q6ZLB0 1-436) (assay: protein-binding microarray (RPBM); PBS, 2% BSA, 51.3 ng/ul salmon testes DNA, 50 uM zinc acetate, 200 nM TF, 25 C, 1 h; high values mean tight binding). Conditions: protein: recombinant; tags: N-terminal polyhistidine and DsRed monomer fusion (pET32a); chain copies: 2; label: CyDye5-dUTP incorporated in the synthesized complementary strand; 3' TTTTT single-stranded linker to array surface; dsDNA, one strand shown.
T1 sequence: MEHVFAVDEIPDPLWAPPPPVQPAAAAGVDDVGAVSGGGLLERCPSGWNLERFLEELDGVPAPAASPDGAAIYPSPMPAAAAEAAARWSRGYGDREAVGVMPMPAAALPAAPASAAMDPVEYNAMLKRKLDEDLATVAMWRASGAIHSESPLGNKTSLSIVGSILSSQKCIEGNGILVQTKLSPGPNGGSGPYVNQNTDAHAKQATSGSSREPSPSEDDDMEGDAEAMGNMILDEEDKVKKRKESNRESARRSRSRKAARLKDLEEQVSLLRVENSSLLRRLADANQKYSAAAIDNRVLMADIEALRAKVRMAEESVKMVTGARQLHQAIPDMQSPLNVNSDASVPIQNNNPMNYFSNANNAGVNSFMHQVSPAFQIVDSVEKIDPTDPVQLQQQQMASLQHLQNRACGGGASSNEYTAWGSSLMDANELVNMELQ
Outline: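 A custom Agilent array was converted to double-stranded form by primer extension with Cy5-dUTP and blocked with 2% BSA. Protein at 200 nM in PBS with 2% BSA, salmon testes DNA and 50 µM zinc acetate was applied for 1 h at 25 °C, followed by washing. The proteins were polyhistidine–DsRed N-terminal fusions of transcription factors, expressed in E. coli BL21-CodonPlus and Ni–NTA-purified. The binding signal is per-feature fluorescence intensity (arbitrary units) from an Axon 4000B scanner.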

Sequence | binding signal
CATGGTGCGGGCCAGCTCAGCTGTGCACGTGGCATGCCACCGGAGTCACCTAGTGCAG | 17200 fluorescence intensity (a.u.)
GCTGGCCCATCTCCTTGCCCACCCATGGGCCTGAAAGCCGCGGAGTCACCTAGTGCAG | 49900 fluorescence intensity (a.u.)
TCCATTAAGCCTCCGTTTAGTAAAGATAAAGATTGGTCAACGGAGTCACCTAGTGCAG | 44200 fluorescence intensity (a.u.)
ATCGATCGATCAATTGGCCAAGGCGGCAAACGGCGGCGGCCGGAGTCACCTAGTGCAG | 4060 fluorescence intensity (a.u.)
GAAGGAATTGGATTGAATCAGAAAGGGGATCGATTCGATGCGGAGTCACCTAGTGCAG | 45200 fluorescence intensity (a.u.)
GATCACTGTACTGTACAGAGGCTAGCTCTAGCTAGGTAGCCGGAGTCACCTAGTGCAG | 26000 fluorescence intensity (a.u.)
AATAATTTTCTCATTTTCTTTAACAGAAGATGACAATGCACGGAGTCACCTAGTGCAG | 34800 fluorescence intensity (a.u.)
TCTGATATGGCATTGACGTGACACTTACGTGGCAATTCGACGGAGTCACCTAGTGCAG | 12500 fluorescence intensity (a.u.)
TCCTTCTATATGTTTGCACTTACGTGGGCCGTATTTATGCCGGAGTCACCTAGTGCAG | 9040 fluorescence intensity (a.u.)
CGGCCGTGTTAAGCCTCTTCCAAAGTCAGCTGAGTTGTGCCGGAGTCACCTAGTGCAG | 5460 fluorescence intensity (a.u.)
AGAAGACAACAGTGAGGAACTGAGGACACGTGTACTTGGACGGAGTCACCTAGTGCAG | 12600 fluorescence intensity (a.u.)
GGAGAGCTCCGGGAAGACGCGCGCTGACGCGGCCTCCCTGCGGAGTCACCTAGTGCAG | 8860 fluorescence intensity (a.u.)
ATGAGAGATAAGTAGATGACACATTCACAGTTGCTATAGTCGGAGTCACCTAGTGCAG | 4040 fluorescence intensity (a.u.)
GCCTAATTACATCATGATTTGACAATGTTGTGCTACAGTACGGAGTCACCTAGTGCAG | 4210 fluorescence intensity (a.u.)
ACACTACCAATAGCTGGTACTTATTCAGCACAATAAGCTACGGAGTCACCTAGTGCAG | 46400 fluorescence intensity (a.u.)
AATCATCCGCCCCAGGCCCCAGCCACGTCGTCCAGATCGCCGGAGTCACCTAGTGCAG | 6410 fluorescence intensity (a.u.)
ACACGGATCGAACCCCTCCTCCCCGCCACGTCACCGATCCCGGAGTCACCTAGTGCAG | 38700 fluorescence intensity (a.u.)
GCTATTTATCTCATATGATGTCTTGGATGTTGTGTAGAAACGGAGTCACCTAGTGCAG | 40600 fluorescence intensity (a.u.)
ATGTTTAGTTCCACGTCAAAATTGGAAGTTTGAAGAAATTCGGAGTCACCTAGTGCAG | 3980 fluorescence intensity (a.u.)
AGAAGTATTTCTGCGTCATTGTTGGAAATTATATTTCTAGCGGAGTCACCTAGTGCAG | 3650 fluorescence intensity (a.u.)
AGTACTAGTTGGAATCATATGTGTCTATGGAGTATATTTTCGGAGTCACCTAGTGCAG | 3160 fluorescence intensity (a.u.)

Sequence | binding signal
GAGAGGGGTGCGCAGTGTGTTGTGGTGGTGCACATGACGGCGGAGTCACCTAGTGCAG | 3510 fluorescence intensity (a.u.)
AAAGCGTTCCGCGGCGCCGCCGTGGCGTCCGGCGTCCGGCCGGAGTCACCTAGTGCAG | 3900 fluorescence intensity (a.u.)
TGGTGCTGTGGTGGTGGTGGTCATGGACTCATTGGGCATGCGGAGTCACCTAGTGCAG | 3180 fluorescence intensity (a.u.)
TATATAACCTAAAATGGAGGAAGTAGGAAATATGTAATTCCGGAGTCACCTAGTGCAG | 4630 fluorescence intensity (a.u.)
GGCGGCGGCGGAGAAGGAGAGGCCGCCCGCCGCGTGGCGCCGGAGTCACCTAGTGCAG | 6420 fluorescence intensity (a.u.)
TTTCACGAAACCCAGTGATCCTGTCAGGTATCCTATGTACCGGAGTCACCTAGTGCAG | 3760 fluorescence intensity (a.u.)
GAACTACTAAACGGTACGTCTTTTCGTTTAAAAGAATATCCGGAGTCACCTAGTGCAG | 39400 fluorescence intensity (a.u.)
TCCGTGCTACAGCTAGCTACAGATATGTAGTCCGTCATTCCGGAGTCACCTAGTGCAG | 45200 fluorescence intensity (a.u.)
GACGCGTACGCACGGTGGGACGCGGTGGTGGGGTGCTGGGCGGAGTCACCTAGTGCAG | 3920 fluorescence intensity (a.u.)
CACATAAATAATAATAAAATGTGGGACCCACGTGGGCCCCCGGAGTCACCTAGTGCAG | 10400 fluorescence intensity (a.u.)
AGTTTTGTACGCATGTGTGGCGCTGACGTCATGCCCGATCCGGAGTCACCTAGTGCAG | 18000 fluorescence intensity (a.u.)
GTCCATATATCCGATGTGACACGCCAACACTTTTCGTATCCGGAGTCACCTAGTGCAG | 4090 fluorescence intensity (a.u.)
CAGCTACAGGACGGCAGTACCCAGTACACGCACGCGTACCCGGAGTCACCTAGTGCAG | 3640 fluorescence intensity (a.u.)
GGGTGAAGCGTCGCGCGGCGCGCCGTGGCGTGGCGTGGCGCGGAGTCACCTAGTGCAG | 6090 fluorescence intensity (a.u.)
TCACGAACTGTGTACCGGATGCCACGTCACACAGTTGTCTCGGAGTCACCTAGTGCAG | 41200 fluorescence intensity (a.u.)
GAGTTGAGTTTAGACTTTCTAGAGTGGTATATGTATGTTTCGGAGTCACCTAGTGCAG | 40900 fluorescence intensity (a.u.)
ATCCTTCATTATGTTAGAGTACCACATGGGAAGTCGAGACCGGAGTCACCTAGTGCAG | 3750 fluorescence intensity (a.u.)
TGATCAATCAAGAAGACGATCGTGCCGATATCATGGCACCCGGAGTCACCTAGTGCAG | 3940 fluorescence intensity (a.u.)
GATCCAACACGTGTCCCCTACCCACGACACGTGGCAACCCCGGAGTCACCTAGTGCAG | 36500 fluorescence intensity (a.u.)
CGTCGTCGCCGCCGCCGCCCTCTGCGTCGACGCTGCGGCACGGAGTCACCTAGTGCAG | 3220 fluorescence intensity (a.u.)
AGTGCTAGTCATCACTGTATTAGATTTAGGAATCTCTTCTCGGAGTCACCTAGTGCAG | 3600 fluorescence intensity (a.u.)
